Results from the supplement of paper PMC12350171.
Where a name gives a salt, the structure may show the parent alone.

Each compound was assayed on Salmonella enterica typhimurium (assay: growth AUC normalised to DMSO control (fraction of control); higher = less growth inhibition, active = hit call of the paper). Settings: 20 µM;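 active = AUC significantly below DMSO controls by Student t-fit with adjusted P under 0.01; inactive = not significantly reduced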.
Procedure, shortened: (§1)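 For the AUC endpoint, growth curves were integrated by the trapezoidal rule up to the exponential-to-stationary transition and normalised to DMSO controls on the same plate. The curves came from OD578 readings taken hourly for 24 h, in three biological replicates. Pathogens had been passaged anaerobically twice and inoculated at an OD578 of 0.01 into pre-reduced mGAM plates carrying 20 μM compound and 1% DMSO, sealed with breathable membranes. Medium for Haemophilus parainfluenzae also contained hemin and NAD.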

| Structure (SMILES) | growth AUC normalised to DMSO control |
| --- | --- |
| O=[N+]([O-])O[C@@H]1CO[C@H]2[C@@H]1OC[C@@H]2O [Isosorbide mononitrate] | 1.01 (inactive) |
| COc1ccc2c(c1)[C@]13CCCC[C@@H]1[C@H](C2)N(C)CC3 [Dextromethorphan hydrobromide monohydrate] | 0.982 (inactive) |
| COc1ccc(Cc2nccc3cc(OC)c(OC)cc23)cc1OC [Papaverine hydrochloride] | 1 (inactive) |
| CN[C@@H]1C[C@@H](c2ccc(Cl)c(Cl)c2)c2ccccc21 [Indatraline hydrochloride] | 1.02 (inactive) |
| CC(C)C[C@H]1C(=O)N2CCC[C@H]2[C@]2(O)O[C@](NC(=O)[C@@H]3C=C4c5cccc6[nH]c(Br)c(c56)C[C@H]4N(C)C3)(C(C)C)C(=O)N12 [Bromocryptine mesylate] | 1 (inactive) |
| C=CCN1CC[C@]23c4c5ccc(O)c4O[C@H]2C(=O)CC[C@@]3(O)[C@H]1C5 [Naloxone hydrochloride] | 0.981 (inactive) |
| C=C1C[C@@H]2[C@H](CC[C@]3(C)C(=O)CC[C@@H]23)[C@@]2(C)C=CC(=O)C=C12 [Exemestane] | 0.985 (inactive) |
| CCC(=O)O[C@H]1CC[C@H]2[C@@H]3CCC4=CC(=O)CC[C@]4(C)[C@H]3CC[C@]12C [Testosterone propionate] | 1.02 (inactive) |
| C[C@]12COC(=O)C[C@@H]1CC[C@@H]1[C@@H]2CC[C@@]2(C)[C@H]1CC[C@]2(C)O [Oxandrolone] | 1.01 (inactive) |
| C[C@]12CCC(=O)C=C1CC[C@@H]1[C@@H]2C(=O)C[C@]2(C)C(=O)CC[C@@H]12 [Adrenosterone] | 0.996 (inactive) |
| CCN(C)C(=O)Oc1cccc([C@H](C)N(C)C)c1 [Rivastigmine] | 1.04 (inactive) |

The compounds below were run on Shigella flexneri in the same assay as above. Settings: 20 µM.
Procedure, shortened: as §1

| Structure (SMILES) | growth AUC normalised to DMSO control |
| --- | --- |
| O=[N+]([O-])O[C@@H]1CO[C@H]2[C@@H]1OC[C@@H]2O [Isosorbide mononitrate] | 1.03 (inactive) |
| COc1ccc2c(c1)[C@]13CCCC[C@@H]1[C@H](C2)N(C)CC3 [Dextromethorphan hydrobromide monohydrate] | 0.988 (inactive) |
| COc1ccc(Cc2nccc3cc(OC)c(OC)cc23)cc1OC [Papaverine hydrochloride] | 0.971 (inactive) |
| CN[C@@H]1C[C@@H](c2ccc(Cl)c(Cl)c2)c2ccccc21 [Indatraline hydrochloride] | 1.05 (inactive) |
| CC(C)C[C@H]1C(=O)N2CCC[C@H]2[C@]2(O)O[C@](NC(=O)[C@@H]3C=C4c5cccc6[nH]c(Br)c(c56)C[C@H]4N(C)C3)(C(C)C)C(=O)N12 [Bromocryptine mesylate] | 0.996 (inactive) |
| C=CCN1CC[C@]23c4c5ccc(O)c4O[C@H]2C(=O)CC[C@@]3(O)[C@H]1C5 [Naloxone hydrochloride] | 1.03 (inactive) |
| C=C1C[C@@H]2[C@H](CC[C@]3(C)C(=O)CC[C@@H]23)[C@@]2(C)C=CC(=O)C=C12 [Exemestane] | 0.953 (inactive) |
| CCC(=O)O[C@H]1CC[C@H]2[C@@H]3CCC4=CC(=O)CC[C@]4(C)[C@H]3CC[C@]12C [Testosterone propionate] | 1.03 (inactive) |
| CC(N)C(O)c1ccccc1 (stereo not drawn) [Phenylpropanolamine hydrochloride] | 1.03 (inactive) |
| C[C@]12COC(=O)C[C@@H]1CC[C@@H]1[C@@H]2CC[C@@]2(C)[C@H]1CC[C@]2(C)O [Oxandrolone] | 1 (inactive) |
| C[C@]12CCC(=O)C=C1CC[C@@H]1[C@@H]2C(=O)C[C@]2(C)C(=O)CC[C@@H]12 [Adrenosterone] | 1.01 (inactive) |
| CCN(C)C(=O)Oc1cccc([C@H](C)N(C)C)c1 [Rivastigmine] | 1.02 (inactive) |
